Source: PubChem BioAssay
The list is not random: actives were taken first. Their share in the collection is about 7.6%.
Giardia killer: Small Molecules that selectively kill Giardia lamblia: qHTS. AID 540267, 2011. Giardia lamblia trophozoite viability. 340,000 tested, 0.15% active. activity change, % at 7.66 µM, hits read low; in the data active = activity change below about -80%; inconclusive = between about -30% and that limit;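 also: parasites exposed to compound for two days anaerobically before the ATP read; % is scaled to controls: 0 for no effect and ±100 for the full control effect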
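Trophozoite viability was measured as ATP-dependent luminescence, read 15-30 min after reagent addition. Before that, parasites at 100 cells/well were exposed to compounds for 48 h, anaerobically, at 37 deg C.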
p53 reactivation: qHTS assay for re-activators of p53 using a Luc reporter; H1299 p53-A138V BP100-luciferase reporter, luminescence, 24 h; Potency, µM (highest dose often 92.2 µM), without a hit: top-dose activity change, positive = activation, hits mostly activators; 320,000 tested, 0.063% active; also: potency is read from the fitted curve at half-maximal effect; % of control where 0% means no effect; nearly all actives have a fitted effect of over 45% in size
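H1299 (p53-null), stable ts p53-A138V + BP100-Luc; 1000 cells/well, Opti-MEM/10% FBS; cpd 4 pt, 1:5; 24 h, 37 deg C, 5% CO2; detection reagent 10 min RT; luminescence.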
Gal4-VP16 FLuc: VP16 counterscreen qHTS for inhibitors of ROR gamma transcriptional activity | Drosophila S2 Gal4-VP16 UAS-luciferase, luminescence, 20 h | Potency, µM (doses to about 53.6 µM), for the others: at the top dose activity, negative = inhibition, usual class: inhibitors | 310,000 tested, 3.5% active | AID 2546, 2010;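 also: Gal4-VP16 expression switched on by copper sulfate through the metallothionein promoter; potency is read from the fitted curve at half-maximal effect; % is scaled to controls: 0 for no effect and ±100 for the full control effect; nearly all actives have a fitted effect of over 50% in size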
ELG1 DNA repair: qHTS screen for small molecules that inhibit ELG1-dependent DNA repair in human embryonic kidney (HEK293T) cells expressing luciferase-tagged ELG1 | HEK293T ELG1-luciferase reporter, luminescence, 16 h; DNA damage induced by 5-fluorouridine | Potency, µM (highest dose often 46.1 µM), inactives show top-dose activity change, negative = inhibition, most hits filed as inhibitors | 330,000 tested, 2.3% active; also: potency is read from the fitted curve at half-maximal effect; % is scaled to controls: 0 for no effect and ±100 for the full control effect; nearly all actives have a fitted effect of over 55% in size
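Reporter activity after DNA damage by 5-fluorouridine is monitored. Compound-treated cells incubate 16 hr at 37 °C, then ONE-Glo is added for 30 min before luminescence reading.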
BRCA1 expr up: qHTS Assay to Identify Small Molecule Activators of BRCA1 Expression; MCF7-BRCA1-FFLuc reporter, luminescence, 48 h; response scale: scaled: vehicle 0%, 10 µM genistein 100%; Potency, µM (titrated, usually from 46.1 µM), inactives show at the top dose activation, usual class: activators; 380,000 tested, 1.1% active; AID 624202, 2012; also: potency is read from the fitted curve at half-maximal effect; nearly all actives have a fitted effect of over 80% in size
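Quantitative HTS in MCF7 cells stably reporting BRCA1 expression via firefly luciferase. Compound treatment lasts 48 h at 37 °C in phenol-red free MEM. Activation is expressed relative to genistein at 10 microM and DMSO.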
RORg inh: qHTS for inhibitors of ROR gamma transcriptional activity | Drosophila S2 Gal4-RORgamma UAS-luciferase reporter, 20 h | Potency, µM (titrated, usually from 53.6 µM), for inactives: at the top dose activity change, negative = inhibition, most hits filed as inhibitors | 310,000 tested, 5.4% active | AID 2551, 2010; also: potency is read from the fitted curve at half-maximal effect; % is scaled to controls: 0 for no effect and ±100 for the full control effect; nearly all actives have a fitted effect of over 60% in size
Target sequence (P51450 whole entry, looked up, the tested form may be a part): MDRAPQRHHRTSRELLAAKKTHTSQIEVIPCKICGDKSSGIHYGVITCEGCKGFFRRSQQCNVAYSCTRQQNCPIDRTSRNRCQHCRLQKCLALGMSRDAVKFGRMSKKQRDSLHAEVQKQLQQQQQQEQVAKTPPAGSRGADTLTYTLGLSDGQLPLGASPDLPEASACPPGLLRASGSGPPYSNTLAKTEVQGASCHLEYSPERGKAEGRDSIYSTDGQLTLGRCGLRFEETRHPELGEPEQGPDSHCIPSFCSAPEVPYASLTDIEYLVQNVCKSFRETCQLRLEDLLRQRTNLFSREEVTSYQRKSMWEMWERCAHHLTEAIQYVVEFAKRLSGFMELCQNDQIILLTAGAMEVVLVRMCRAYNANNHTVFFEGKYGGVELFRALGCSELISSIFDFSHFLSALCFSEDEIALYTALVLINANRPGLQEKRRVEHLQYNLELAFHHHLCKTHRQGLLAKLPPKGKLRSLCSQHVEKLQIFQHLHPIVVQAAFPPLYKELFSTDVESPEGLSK
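Using a luciferase readout, inhibitors were identified by reduced reporter activity in Drosophila cells coexpressing a copper-inducible Gal4–ROR gamma fusion and UAS-driven Photinus luciferase, incubated 20 hr after 700 uM copper sulfate.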
The depositor's hits bear a star; ? = inconclusive; . = no result shown; [ ] = dose if it differs, or a comment. Unless noted, calls follow the shape of the dose curve; as a rule, active = well fitted curve in the direction sought with a large enough effect; inconclusive = small, poorly fitted or top-dose-only effect, or another doubt; inactive = no such curve, though single readings can be large; an effect the other way counts as inactive or inconclusive.

SMILES | Giardia killer | p53 reactivation | Gal4-VP16 FLuc | ELG1 DNA repair | BRCA1 expr up | RORg inh
CC1(C)CC(=O)C2=C(C1)N(Cc1ccccc1)C(=O)C2(O)C(F)(F)F (configuration not stated) | 2 | 1% | -5% | 9% | -6% | 4%
O=C(N/N=C\c1ccc([N+](=O)[O-])s1)C1COc2ccccc2O1 (configuration not stated) | -85* | ? | 2.8µM* | ? | -65% | 3.5µM*
Cc1ccc(-n2[nH]c3c4c(ccc3c2=O)C(=O)c2ccccc2C4=O)cc1 | -8 | 4% | 3% | 17% | -5% | -5%[10 µM]
N#C/C(=C\c1ccc(Cl)cc1)C(=O)NC1CC1 | -12 | . | . | . | -6% | .
CC(C(O)C12CC3CC(CC(C3)C1)C2)N1CCCCC1 (configuration not stated) | -7 | 11% | 7% | 2% | 11% | -19%
COc1cc(NC(=S)NC(C)(C)C)c(OC)cc1Cl | 4 | 1% | ? | ? | -24% | 5µM*
O=C(c1ccc([N+](=O)[O-])o1)N1CCOCC1 | ? | 11% | -4% | -13% | -9% | 16µM*
CC(=O)c1cccc(NC(=S)NC(=O)Cc2ccccc2)c1 | 6 | 2% | 5µM* | 15% | 8% | 1.4µM*
CSc1nc(N)nc2c1ncn2CC(=O)NCc1ccc2[nH]ccc2c1 | 1 | -8% | . | 23µM* | -18% | .
COc1cc2cc(CN(Cc3nnnn3C3CCCC3)C3CCCC3)c(=O)[nH]c2cc1OC | . | -7% | 3% | -4% | . | 0%
COc1ccc(C(=O)Nc2ccc(C)cn2)c(OC)c1 | ? | -36% | 4µM* | ? | -93% | 4µM*
Cc1nc([N+](=O)[O-])c(C(=O)O)n1C | 13 | -7% | 3% | 17% | -1% | 0%
Cc1nc(-c2ccc3c(c2)OCCO3)cs1 | 29 | 24% | 8% | ? | 7.9µM* | 38%
CC(C)[C@H](NC(=O)OCc1ccccc1)C(=O)OCC(=O)Nc1ccc(N2CCOCC2)cc1 | -4 | 10% | . | 12% | -7% | .
Cn1ccnc1Sc1cc(NCCCO)c([N+](=O)[O-])c2nonc12 | -10 | -18% | 11µM* | ? | -22% | 1.3µM*
c1ccc(OCc2nc(-c3ccccc3)no2)cc1 | -9 | ? | 5% | ? | 93% | ?
Cc1ccc(OCC(=O)NNC(=S)NC(=O)c2cccs2)c(C)c1 | -15 | -7% | 11µM* | 14% | -1% | 10µM*
Cc1[nH]c2ccccc2c1C(=O)CCl | -23 | -13% | 11µM* | ? | -75% | 13µM*
Cn1c(N2CCN(c3ccccn3)CC2)nc2c1c(=O)n(Cc1ccc(Cl)cc1)c(=O)n2C | 13 | 0% | 0% | 16µM* | -69% | 5%
Cc1ccc(-n2cc(-c3ccccc3)[nH]c2=O)cc1F | 9 | ? | 3% | ? | ? | 31%
O=C(Nc1ccc(F)c(F)c1)c1ccccc1 | -9 | 23% | . | ? | 75% | .
COc1ccccc1Nc1nc(NCc2ccco2)c2ccccc2n1 | 1 | 0% | ? | 21µM* | -53% | 12%
CCOC(=O)C1CCCN(S(=O)(=O)c2cc(OCC(=O)NC3CCCCC3)c(C)cc2Cl)C1 (configuration not stated) | -6 | 2% | -6% | 21µM* | -55% | -38%
CS(=O)(=O)Nc1cccc(C2=NN(C(=O)c3ccccc3)C(c3cccs3)C2)c1 (configuration not stated) | -2 | -2% | 0% | ? | -22% | -3%
Cc1ccc(NC(=S)N=Nc2c(O)[nH]c3ccccc23)cc1 | -26 | 0% | 1.3µM* | -5% | 0% | 0.32µM*
SMILES | Giardia killer | p53 reactivation | Gal4-VP16 FLuc | ELG1 DNA repair | BRCA1 expr up | RORg inh
O=[N+]([O-])c1ccc(/C=N/Nc2nc(N3CCCC3)nc(N3CCCC3)n2)o1 | -95* | 8% | 17% | ? | -66% | -26%
CCC(C)(C)C1CCC2(CC1)NC(=O)N(CC(=O)N(C)CC(=O)Nc1ccccc1C(F)(F)F)C2=O (configuration not stated) | -9 | 7% | -10% | -2% | -52% | 25%
O=C(Nc1nc(NC(=O)c2ccco2)n(-c2ccccc2)n1)c1ccccc1 | -3 | 1% | 1.3µM* | 2% | -99% | 0.89µM*
O=C(O)c1ccc(N/N=C/c2cn(Cc3ccccc3F)c3ccccc23)cc1 | 6 | ? | -19% | ? | 12% | 16%
Cc1cccc(N2CCN(Cc3ccc([N+](=O)[O-])o3)CC2)c1C | -86* | . | 10% | -2% | 11% | 2%
COc1cc(Nc2cc(C)nc3nc(C)nn23)cc(OC)c1OC | -10 | -4% | 13µM* | ? | 0% | -25%
Cc1ccc(NS(=O)(=O)c2ccc3nc(-c4ccccc4)[nH]c3c2)cc1Cl | . | . | . | . | -54% | .
CCCCC(=O)NNC(=S)NC(=O)c1cccc([N+](=O)[O-])c1 | -3 | 8% | 0.89µM* | ? | -2% | 1µM*
COc1ccc(CNC[C@@H](CCCCN(C)Cc2ccc(OC)cc2)N2C[C@H](c3ccccc3)N(CCc3ccc(Cl)c(Cl)c3)C(=O)C2=O)cc1 | 7 | -12% | 5µM* | -29% | -14% | 5.6µM*
CC(C)Oc1cccc(C(=O)NC(=S)Nc2cccc(C(F)(F)F)c2)c1 | -1 | 7% | ? | 1% | -1% | 6.3µM*
c1ccc(N2CCN(c3nc(-c4ccccn4)nc4ccccc34)CC2)cc1 | 2 | 20% | 1.6µM* | ? | -72% | 0.28µM*
O=C(NC(=S)Nc1ccc(CN2CCOCC2)cc1)c1ccc(-c2cccc(Cl)c2)o1 | -19 | -6% | 14µM* | ? | -25% | 3.2µM*
C/C(CC(=O)Nc1ccc2ccccc2c1)=N\NC(=O)c1ccc(O)c(O)c1 | -3 | 12% | -2% | ? | 37% | ?
CCCc1nnc(NC(=O)c2cc3ccccc3oc2=O)s1 | 17 | 6% | 11% | ? | -19% | -1%
C/C(=N/NC(=O)CNC(=O)Cc1ccccc1)c1ccco1 | -11 | 15% | 1% | 6% | -3% | -4%
Cc1cc(C)n(CC(=O)N/N=C/c2ccc([N+](=O)[O-])s2)n1 | ? | 8% | 8% | 15µM* | -80% | -11%
CC(C)CC(=O)N(c1nnc(-c2cccnc2)s1)C1CCCC1 | ? | . | . | 7% | -2% | .
